# Test results taken from the supplement of paper PMC12067093, “Discovery and optimisation of a covalent ligand for TRIM25 and its application to targeted protein ubiquitination” (Chemical Science, 2025).
# Of roughly 21,000 targets only a part is listed; those with the largest changes were picked by preference.
# Compound: CC1Cc2ccccc2N1C(=O)C1CCCN(C1)C(=O)CCl (mixture of isomers) [TRIM25 ligand 11 (diastereomer mixture)]
# Assay: probe-labelled cysteine peptide fold change vs DMSO (competition) (log2 fold change); higher = less target engagement (more negative = stronger competition)
# Details: THP-1, incubation time: 4 h
# 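Further: competitive chemoproteomic profiling in live THP-1 cells with an iodoacetamide desthiobiotin (IA-DTB) probe, comparing probe-labelled peptide intensities in compound-treated cells against DMSO-treated controls.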
Target,probe-labelled cysteine peptide fold change (10 µM),probe-labelled cysteine peptide fold change (50 µM)
MKI67_P46013_773_EQPQLTSTCHIAISNSENLLGK (UniProt P46013),0.234,-0.0412
METAP1_P53582_255_KLVQTTYECLMQAIDAVKPGVR (UniProt P53582),-0.564,-0.516
MYH9_P35579_896_LQLQEQLQAETELCAEAEELRAR (UniProt P35579),-0.566,-0.0747
MOCS3_O95396_193_YLVNDACVLAGRPLVSASALR (UniProt O95396),-0.0913,-0.0185
LYAR_Q9NX58_30_NCECLSCIDCGK (UniProt Q9NX58),-0.0598,-0.0603
MOV10_Q9HCE1_172_NGGTQSVTLTHLFPLCR (UniProt Q9HCE1),0.234,0.148
MT1E_P04732_50_CAQGCVCK<|>MT1F_P04733_50_CAQGCVCK<|>MT1B_P07438_50_CAQGCVCK<|>MT1L_Q93083_50_CAQGCVCK (UniProt Q93083+P07438+P04733+P04732),-0.000901,0.116
LUC7L3_O95232_58_SDLGPCEK (UniProt O95232),-0.0397,-0.155
NAA25_Q14CX7_339_SQGCNDEYK (UniProt Q14CX7),0.0881,-0.0602
NADK2_Q4G0N4_311_SSGLNLCTGTGSK (UniProt Q4G0N4),-0.0288,-0.0319
MYH3_P11055_1412_CASLEK<|>MYH1_P12882_1415_CASLEK<|>MYH8_P13535_1414_CASLEK<|>MYH2_Q9UKX2_1417_CASLEK<|>MYH13_Q9UKX3_1415_CASLEK<|>MYH4_Q9Y623_1415_CASLEK (UniProt Q9Y623+Q9UKX3+Q9UKX2+P13535+P12882+P11055),0.356,0.307
MOGS_Q13724_137_HTCEQGDGVGPYGWEFHDGLSFGR (UniProt Q13724),-0.0183,-0.127
MYO9B_Q13459_152_QQADFDDLCNLPELTEGNLLK (UniProt Q13459),-0.135,-0.0276
MTREX_P42285_983_LEIDEETYLSSFKPHLMDVVYTWATGATFAHICK (UniProt P42285),0.115,-0.0469
MRC2_Q9UBG0_213_EDGHLWCATTQDYGKDER (UniProt Q9UBG0),-0.0873,-0.0151
MAP4K2_Q12851_302_ASDPHLGTPSPEDCELETYDMFPDTIHSR (UniProt Q12851),-0.0289,-0.161
LTA4H_P09960_26_CSVDFTR (UniProt P09960),-0.0535,-0.00265
MAPRE2_Q15555_279_EIELLCQEHGQENDDLVQR (UniProt Q15555),-0.0442,-0.23
NCAPG2_Q86XI2_776_NRECLLSAPR (UniProt Q86XI2),-0.0525,-0.00285
MLST8_Q9BVC4_107_WMYTGGEDCTAR (UniProt Q9BVC4),0.0109,-0.0842
MDN1_Q9NU22_4604_HLFFSQSCSLLVR (UniProt Q9NU22),0.142,0.423
MAVS_Q7Z434_33_NFSNFCNVDVVEILPYLPCLTAR (UniProt Q7Z434),0.142,0.343
MCM2_P49736_624_CTVIAAANPIGGR (UniProt P49736),0.0682,0.0292
MFSD2A_Q8NA29_44_KQQLSVCNK (UniProt Q8NA29),-0.207,-0.294
MRPS24_Q96EL2_103_FMWGTFPGCLADQLVLK (UniProt Q96EL2),0.183,0.203
MRPS34_P82930_93_SWLWQHDEPCYWR (UniProt P82930),0.0173,0.142
MDH2_P40926_93_GCDVVVIPAGVPR (UniProt P40926),-0.0615,0.0728

Target,probe-labelled cysteine peptide fold change (10 µM),probe-labelled cysteine peptide fold change (50 µM)
NCAPH_Q15003_114_FTNTQITEHYSTCIK (UniProt Q15003),0.199,-0.135
MCM6_Q14566_351_NLYHNLCTSLFPTIHGNDEVK (UniProt Q14566),0.107,0.0102
NAXD_Q8IW45_261_GERDILSNGQQVLVCSQEGSSR (UniProt Q8IW45),0.0581,0.131
MCU_Q8NE86_97_CQFTLKPISDSVGVFLR (UniProt Q8NE86),-0.212,-0.196
MTMR1_Q13613_438_TSVVVHCSDGWDR (UniProt Q13613),0.559,-0.0364
MIF_P14174_81_LLCGLLAER (UniProt P14174),-0.156,-0.117
MED14_O60244_635_AGEMCAFNK (UniProt O60244),-0.0268,-0.0566
MYCBP2_O75592_3786_NITINCVK (UniProt O75592),-0.237,0.117
METTL5_Q9NRN9_107+110_NAEEFELTNIDMVQCDVCLLSNR (UniProt Q9NRN9),-0.067,-0.00432
MTPAP_Q9NVV4_324_FSHQASGFQCDLTTNNR (UniProt Q9NVV4),0.592,0.896
MATR3_P43243_296_GYPHLCSICDLPVHSNK (UniProt P43243),-0.0503,0.00253
NAE1_Q13564_384_LLCSNSAFLR (UniProt Q13564),-0.025,-0.00331
MTM1_Q13496_242_CSQPLVGMSGKR (UniProt Q13496),-0.862,-0.255
MYO1G_B0I1T2_618_LDENHCR (UniProt B0I1T2),0.054,0.247
MRM3_Q9HC36_309_ASDHGWVCDQR (UniProt Q9HC36),0.135,-0.1
MORC3_Q14149_717_QCHMFTDQIK (UniProt Q14149),-0.0943,0.000884
NACC1_Q96RE7_178_VKTEQQESDSVQCMPVAK (UniProt Q96RE7),-0.28,-0.426
MED14_O60244_1433_QGECTIFAAVR (UniProt O60244),0.177,0.249
NAA10_P41227_17+21_NARPEDLMNMQHCNLLCLPENYQMK (UniProt P41227),-0.0777,-0.156
MRPL45_Q9BRJ2_151_DIFIEAHLCLNNSDHDR (UniProt Q9BRJ2),-0.648,-0.159
MATR3_P43243_821_NTHCSSLPHYQK (UniProt P43243),0.121,-0.196
MAU2_Q9Y6X3_145_AIQISQQTPYWHCR (UniProt Q9Y6X3),-0.167,0.0177
MYADM_Q96S97_279_SRDVSCSR (UniProt Q96S97),1.04,1.29
MAP10_Q9P2G4_605_TVDCSK (UniProt Q9P2G4),-0.174,-0.0642
MICALL1_Q8N3F8_194_CSSTLLPGAYENGPEEGTFVCAEHCAR (UniProt Q8N3F8),0.154,-0.0569
NANS_Q9NR45_19_WVGGQHPCFIIAEIGQNHQGDLDVAK (UniProt Q9NR45),0.0689,0.0782
MRC2_Q9UBG0_201_YDNQWFHGCTSTGR (UniProt Q9UBG0),-0.768,-1.05

Target,probe-labelled cysteine peptide fold change (10 µM),probe-labelled cysteine peptide fold change (50 µM)
MDN1_Q9NU22_1400_TTICQVFAALANQK (UniProt Q9NU22),0.156,0.0599
NBEAL2_Q6ZNJ1_2335_ALEGIISNFGQTPCQLLK (UniProt Q6ZNJ1),0.0509,-0.034
MACF1_Q9UPN3_3619_QQNTCHQQLEDLCSWVGQAER (UniProt Q9UPN3),-0.474,0.118
MELTF_P08582_603_SEDYELLCPNGAR (UniProt P08582),0.0149,0.0229
MDN1_Q9NU22_1394_ALEFGEPVLLVGDTGCGK (UniProt Q9NU22),-0.0161,0.145
NAPA_P54920_212+215_AALCHFCIDMLNAK (UniProt P54920),-0.0124,0.149
MVP_Q14764_515_ALCLLLGPDFFTDVITIETADHAR (UniProt Q14764),0.505,0.893
MAP4K1_Q92918_334+335_SSSLGIPDADCCR (UniProt Q92918),-0.0222,-0.126
MTA2_O94776_106_CSVTLLNETDILSQYLEK (UniProt O94776),0.0256,0.178
MED13L_Q71F56_1457_LGQHKPICK (UniProt Q71F56),-0.182,-0.263
MIS12_Q9H081_133_YKTELCTK (UniProt Q9H081),-0.0461,0.0357
MSH6_P52701_1158+1165_QAGLLAVMAQMGCYVPAEVCR (UniProt P52701),-0.115,-0.66
MRTO4_Q9UKD2_176_RGVVTLLSDYEVCK (UniProt Q9UKD2),0.091,-0.0317
MORC3_Q14149_744_ETCHQSTETDAVFLLESINGK (UniProt Q14149),0.143,-0.605
MAN2C1_Q9NTJ4_871_WMDLSEHGFGLALLNDCK (UniProt Q9NTJ4),0.38,0.327
MKNK2_Q9HBH9_136_EVEMLYQCQGHR (UniProt Q9HBH9),0.495,0.556
MRE11_P49959_249_HGSTNFIPEQFLDDFIDLVIWGHEHECK (UniProt P49959),-0.0677,-0.0212
NCAPD3_P42695_361_ILLQHICAK (UniProt P42695),-0.145,0.173
NASP_P49321_568_LGEVSVESENYVQAVEEFQSCLNLQEQYLEAHDR (UniProt P49321),-0.127,0.217
METTL13_Q8N6R0_226_FRPVPGSALQIFELCAQEQR (UniProt Q8N6R0),0.025,-0.292
NAPA_P54920_84_HDAATCFVDAGNAFK (UniProt P54920),0.0886,0.00981
MFN1_Q8IWA4_513_LCSDFQEDIVFR (UniProt Q8IWA4),0.257,0.355
MOB4_Q9Y3A3_134_HTLDGAACLLNSNK (UniProt Q9Y3A3),-0.19,-0.629
MGST3_O14880_56_YKVEYPIMYSTDPENGHIFNCIQR (UniProt O14880),0.0746,-0.113
MYO9B_Q13459_1169_HIQSCK (UniProt Q13459),-0.0237,-0.105
MED15_Q96RN5_618_QQYLCQPLLDAVLANIR (UniProt Q96RN5),-0.00606,0.36
